Test results published in PubChem BioAssay.
Active and inactive are the calls of the source.

The compounds below were run against Luciferin 4-monooxygenase (Photinus pyralis) (UniProt P08659) (assay: firefly luciferase enzyme inhibitors, primary screen, biochemical, luminescence, purified enzyme, 2006 set (AID 1141;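 note: cell-free assay with purified firefly luciferase at 100 ng per well in PBS; test concentration not given here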)). Details: SteadyGlo luminescence, 30 min, higher = more signal, called active from +8 up or from −8 down.
Luciferin 4-monooxygenase (Photinus pyralis), sequence (P08659 whole entry, looked up): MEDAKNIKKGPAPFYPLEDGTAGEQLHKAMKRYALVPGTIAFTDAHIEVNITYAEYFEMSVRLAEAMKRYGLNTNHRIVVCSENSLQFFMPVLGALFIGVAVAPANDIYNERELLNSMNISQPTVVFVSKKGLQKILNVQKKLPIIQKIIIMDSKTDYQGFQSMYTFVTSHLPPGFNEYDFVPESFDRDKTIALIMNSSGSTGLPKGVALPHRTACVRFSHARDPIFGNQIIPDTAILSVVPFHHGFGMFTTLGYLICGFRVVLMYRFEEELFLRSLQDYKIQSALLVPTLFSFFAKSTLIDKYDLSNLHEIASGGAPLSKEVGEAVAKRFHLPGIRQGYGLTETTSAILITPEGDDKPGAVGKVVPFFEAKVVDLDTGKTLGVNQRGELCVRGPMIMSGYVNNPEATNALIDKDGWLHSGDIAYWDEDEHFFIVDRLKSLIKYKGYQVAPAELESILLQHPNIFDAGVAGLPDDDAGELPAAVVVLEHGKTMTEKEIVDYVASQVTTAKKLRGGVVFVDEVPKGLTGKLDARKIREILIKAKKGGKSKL

| SMILES | z-score |
| --- | --- |
| [N-]=[N+]=Nc1ccccc1C[C@]1(C(=O)NCCN2CCOCC2)COC(c2ccc(OCCCO)cc2)=N1 | -2.91 (inactive) |
| COc1ccc([Si](C)(C)[C@H]2[C@H](CC(=O)N3Cc4ccccc4C[C@H]3CO)O[C@@]3(C(=O)N(Cc4ccc(N5CCOC5=O)cc4)c4ccccc43)[C@@H]2C)cc1 | -0.246 (inactive) |
| CS(=O)(=O)CCOC(=O)C1=CC(c2ccc(CO)cc2)=CC(C2CC2)N(Cc2sc3ccccc3c2Cl)C=C1C(=O)OCCS(C)(=O)=O (stereo not drawn) | -1.86 (inactive) |
| CCCCNC(=O)c1ccc(C#CC(C)(C)C)c(OC(C)=O)c1 | 0.856 (inactive) |
| O=C1C2C=CC(C(O)c3ccco3)N(Nc3ccccc3F)C2C(=O)N1c1ccccc1 (stereo not drawn) | -0.0425 (inactive) |
| COc1cc(NN2C(C(O)c3ccco3)C=CC3C(=O)N(C)C(=O)C32)cc(OC)c1OC (stereo not drawn) | -0.249 (inactive) |
| COC(=O)[C@@]1(Cc2ccc(F)cc2)[C@H]2c3cc(C(=O)N(C)C)n(CCc4ccc(OC)c(Br)c4)c3C[C@H]2CN1C(=O)c1ccccc1 | -0.499 (inactive) |
| CC(C)[Si](C#CCCCC#N)(O[C@H](c1ccccc1)c1cn(Cc2ccccc2)nn1)C(C)C | -0.254 (inactive) |
| COCCOC(=O)N1C(=O)[C@@]2(c3cc(C#CC4(O)CCCCCC4)ccc31)[C@H](C(=O)Nc1nc3ccccc3s1)[C@H]1C(=O)O[C@H](c3ccccc3)[C@H](c3ccccc3)N1[C@@H]2c1ccc(O)cc1 | -0.557 (inactive) |

What follows are compounds tested on Wnt5a (protein binding on small-molecule microarray) (assay: Wnt5a binders on small-molecule microarray, primary screen, biophysical, 635/667 nm fluorescence (AID 1142;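 note: fluorescence read at 667 nm with signal to noise per printed feature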)). Details: 635 nm fluorescence, higher = more signal.

| SMILES | composite z-score |
| --- | --- |
| CCC#CCN(Cc1ccccc1Br)[C@H](/C=C/C1CC1)[C@@H](O)Cc1ccccc1 | -0.679 |
| CCCCN1CC=CC23O[C@@H]4/C=C\CCCOC(=O)C4[C@H]2C(=O)N(CCO)[C@@H]3C1=O (stereo partly drawn) | -0.703 |
| C=CCNC(=O)[C@@H]1[C@H]2C(=O)O[C@H](c3ccccc3)[C@H](c3ccccc3)N2[C@H](c2ccccc2OCCO)[C@@]12C(=O)N(C(=O)OCCOC)c1ccc(C#CC3(O)CCCCCC3)cc12 | 0.238 |
| O=C(C1N=C(c2ccc(OCCCO)cc2)N(c2ccccc2)O1)N1CCCCC1 (stereo not drawn) | 0.296 |
| CN(C)CCCCCCNC(=O)[C@@H]1C[C@@H]2C(=O)N3CCC[C@H]3C(=O)N2[C@@H]1c1cccc(OCCO)c1 | 0.697 |
| COC(=O)[C@@]1(Cc2ccccc2)[C@H]2c3cc(C(=O)N(C)C)n(Cc4ccc(C)o4)c3C[C@H]2CN1C(=O)c1ccccc1 | 1.28 |
| O[C@@H](Cc1ccccc1)[C@@H](/C=C/C1CC1)N(CC#Cc1ccccc1)Cc1ccccc1Br | -1.03 |
| COCC(=C=CC[C@H](O)c1ccc(OCCO)cc1)CCO | 0.0048 |
| NCCCCCNC(=O)[C@H]1C[C@H]2C(=O)N3CCC[C@H]3C(=O)N2[C@H]1c1cccc(OCCO)c1 | 0.444 |
| CCCC[C@@H]1C[C@H]1[C@@H](NC(=O)c1cccs1)c1ccccc1C(F)(F)F | 0.0098 |
| CCOC(=O)C[C@H]1[C@H](OC(=O)Cc2ccc3c(c2)OCO3)[C@@H](NC(=O)C2CCCCC2)c2cc(OCCCO)ccc2N1C(=O)c1ccccc1 | -0.0729 |
| COc1cc(C(O)C2C=CC3C(=O)N(C)C(=O)C3N2Nc2ccccc2)cc(OC)c1OC (stereo not drawn) | 0.238 |
| COc1ccc([Si](C)(C)[C@@H]2[C@@H](CC(=O)N3Cc4ccccc4C[C@H]3CO)O[C@]3(C(=O)N(Cc4ccc(N5C(=O)c6cccc7cccc5c67)cc4)c4ccccc43)[C@H]2C)cc1 | 0.453 |
| C=CCC(OC(C)=O)[C@@H]1[C@@H](N(Cc2ccc(-c3cccc(C(F)(F)F)c3)o2)C(=O)c2ccc(-c3ccccc3)cc2)c2cc(OCCCO)ccc2N1C(=O)Cc1ccc2ccccc2c1 (stereo partly drawn) | -0.276 |
| C=CCNC(=O)[C@H]1[C@@H]2C(=O)O[C@@H](c3ccccc3)[C@@H](c3ccccc3)N2[C@@H](c2ccccc2OCCO)[C@]12C(=O)N(C(=O)OCCOC)c1ccc(C#CC3(O)CCCCCC3)cc12 | 0.358 |
| COc1ccc([Si](C)(C)[C@@H]2[C@@H](CCO)O[C@]3(C(=O)N(Cc4cccc(NC(=O)[C@H](C)O)c4)c4ccccc43)[C@H]2C)cc1 | 0.736 |
| CCCCC[C@H]1OC[C@@]23C=C(Br)[C@@H](CC12)[C@@]1(CO1)C3=O (stereo partly drawn) | -0.233 |
| C=CCN1Cc2ccccc2[C@@H]2OC(c3ccc(OCCCO)cc3)=N[C@]2(CC=C)C1=O | 0.518 |
| Cc1ccc(NN2C(C(O)c3c(F)cccc3Cl)C=CC3C(=O)N(C4CCCCC4)C(=O)C32)cc1 (stereo not drawn) | 0.361 |
